Test results: PubChem BioAssay (NCI)
This is part of a sample that, as a whole, favours compounds with a hit. Of some 79,000 tested, about 15% had one in any assay. Cut-off read from the data, not from the text of the source: active = growth inhibition above about 70%; inactive = the rest. Where a SMILES comes first, the peptide text is derived from it. The star is where a group is joined. Boc = CC(C)(C)OC(=O)*; OtBu = CC(C)(C)O*

Experiments:
[1] = NCI Yeast Anticancer Drug Screen. Data for the rad50 strain (AID 155);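 note: 0% = growth of vehicle-only cultures of the same strain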; settings: S. cerevisiae rad50 strain growth inhibition; at 50.0 µM; stronger effect = higher value
Summary of the method: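 Inhibition values express reduced yeast growth in compound-treated cultures relative to vehicle-treated controls.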

[2] = NCI Yeast Anticancer Drug Screen. Data for the mec2-1 strain (AID 157); settings: S. cerevisiae mec2-1 strain, at 50.0 µM, stronger effect = higher value
Summary of the method: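 mec2-1 yeast strain, carrying an alteration in DNA damage repair or cell cycle control, was exposed to compounds; growth inhibition was measured relative to vehicle-treated controls.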

[3] = NCI Yeast Anticancer Drug Screen. Data for the sgs1 mgt1 strain (AID 161);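 note: 0% = growth of cultures given vehicle only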; settings: S. cerevisiae sgs1 mgt1 strain, at 50.0 µM, stronger effect = higher value
Summary of the method: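 Percent growth inhibition was derived by comparing compound-exposed mutant yeast with vehicle-exposed cultures. The strain carries alterations in DNA damage repair.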

[4] = NCI Yeast Anticancer Drug Screen. Data for the cln2 rad14 strain (AID 165);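 note: 0% = growth equal to vehicle treated cultures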; settings: S. cerevisiae cln2 rad14 strain, at 50.0 µM, stronger effect = higher value
Summary of the method: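 Yeast carrying cln2 and rad14 alterations (cell cycle control and DNA damage repair) were exposed to compounds. Growth inhibition was measured against vehicle-treated controls.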

[5] = NCI Yeast Anticancer Drug Screen. Data for the bub3 strain (AID 167); settings: S. cerevisiae bub3 mutant strain, at 50.0 µM, stronger effect = higher value
Summary of the method: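 Steps: expose the mutant yeast strain to compound; grow alongside vehicle-treated cultures; measure growth; express inhibition against the vehicle cultures.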

[6] = NCI Yeast Anticancer Drug Screen. Data for the mlh1 rad18 strain (AID 175); settings: S. cerevisiae mlh1 rad18 strain growth inhibition; at 50.0 µM; stronger effect = higher value
Summary of the method: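 Growth inhibition of the yeast strain was measured after compound exposure and expressed relative to vehicle-treated controls. The strain carries defined defects in DNA damage repair.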

Measured: growth inhibition

CC(=O)Nc1ccc(S(=O)(=O)N/N=C/c2ccco2)cc1
inactive: [1] 23.1% | [2] 1.2% | [3] 5.7% | [4] -30.6% | [5] 4.1% | [6] 33.6%

O=C(/C=C\c1ccc([N+](=O)[O-])cc1)c1ccccc1
inactive: [1] -1.6% | [2] -6.1% | [3] -2.4% | [4] -28.3% | [5] -3.6% | [6] -16.2%

COc1ccc2c(=O)c(S)coc2c1
inactive: [1] 35.8% | [2] 36.5% | [3] 22.3% | [4] 9% | [5] -1.15% | [6] 41%

CCC1(C)CC(C)(C)c2cc(C(C)=O)c(C)cc21 (stereo unspecified)
inactive: [1] 8.1% | [2] -1.05% | [3] -4.7% | [4] -29.5% | [5] 11.3% | [6] 4.15%

CCC1C(OC)=CC2(CC)CC1(OC)OC2=O (stereo unspecified)
inactive: [1] -4.75% | [2] -0.3% | [3] -1.2% | [4] -2.45% | [5] 7.45% | [6] -3.35%

c1ccc2[nH]c3c(N=NC4=NCCN4)c4ccccc4c-3nc2c1
inactive: [1] -10.5% | [2] -56.2% | [3] 10.1% | [4] -5.85% | [5] -15.3% | [6] 12.8%

Cc1ccc(C2=Nn3c(nc4sc(C)c(C)c4c3=O)SC2)cc1
inactive: [1] -27.9% | [2] -3.25% | [3] -23.1% | [4] 6.15% | [5] -22.1% | [6] -10.6%

CC(=O)Oc1cc2c(c3ccc4ccccc4c13)CCc1ccccc1-2
inactive: [1] 11.8% | [2] -11.7% | [3] 10.1% | [4] 10.2% | [5] 0.1% | [6] 4.9%

CCCCN(CCCC)CC(O)c1cc(-c2ccc(Cl)cc2)nc2c(Cl)cc(Cl)cc12 (stereo unspecified)
inactive: [1] 26.4% | [2] 5.05% | [3] 10.3% | [4] 18.1% | [5] 0.45% | [6] 28.9%

CC(C)CNC(=S)N/N=C/c1ccc(C(C)C)cc1
inactive: [1] -19.6% | [2] -13.4% | [3] -8.4% | [4] -46.2% | [5] -13.1% | [6] -28.1%

CCc1cccc(C)c1NC(=O)CCc1nnc2s/c(=C\c3cccc4ccccc34)c(=O)n12
inactive: [1] 25.6% | [2] 16.5% | [3] 19.8% | [4] 24.5% | [5] 2.1% | [6] 33.2%

CC(C)=CCC(C)C
inactive: [1] -12.1% | [2] 3.85% | [3] 6.85% | [4] 7.9% | [5] -12.6% | [6] -3.85%

CC(=O)c1ccccc1[N+](=O)[O-]
inactive: [1] 2.95% | [2] -12.5% | [3] 21.7% | [4] 5.85% | [5] -7.55% | [6] 30.1%

CN1CCC=C(COC(=O)C(C)(C)C)C1
inactive: [1] 1.8% | [2] 4.9% | [3] -10.9% | [4] 7.45% | [5] 5.45% | [6] 18.4%

COc1nc2c(c(O)cn2C2OCC(OC(C)=O)C(OC(C)=O)C2OC(C)=O)c(=O)n1C (stereo unspecified)
inactive: [1] -1.65% | [2] -5.9% | [3] -25.8% | [4] -2.75% | [5] -1% | [6] 15.8%

CCC(=O)Nc1cc(Cl)ccc1Cl
inactive: [1] 34.2% | [2] 11.8% | [3] 10.4% | [4] 10.2% | [5] -8.9% | [6] 11.2%

N/N=C(/Cc1ccccc1)NNO
inactive: [1] 30.4% | [2] 13.8% | [3] 27.1% | [4] 22.4% | [5] 12.8% | [6] 22.2%

COc1cc(CNc2nc3ccccc3n2Cc2ccccc2)cc(CN2CCOCC2)c1O
inactive: [1] -4.4% | [2] 15.7% | [3] 3.7% | [4] 33.3% | [5] 9.55% | [6] 7.55%

CC(C)(C)OC(=O)CC(NC(=O)OC(C)(C)C)C(=O)NC(Cc1ccccc1)C(N)=O (stereo unspecified) (Boc-Asp(OtBu)-Phe-NH2; configuration not given here)
inactive: [1] -23.1% | [2] 6.85% | [3] -3.85% | [4] 35.5% | [5] 13.5% | [6] -11.3%

O=C(O)COc1cccc(O)c1
inactive: [1] -26.4% | [2] -24.2% | [3] -39.6% | [4] -13.1% | [5] -27.9% | [6] -20.1%

OCC(I)CO
inactive: [1] 15.8% | [2] 3.45% | [3] 16.9% | [4] 1.45% | [5] 1.7% | [6] 16.6%
